RE007 growth inh: less growth of the S. pombe RE007 Vpr strain; S. pombe RE007 Vpr strain, BacTiter-Glo ATP luminescence, 24 h; actives 0.21% (n = 360,000); Potency, µM (doses to about 92.2 µM), for the others: top-dose activity change, negative = less growth, most hits filed as inhibitors; active = well fitted falling curve with a large enough effect; inconclusive = small, poorly fitted or top-dose-only effect; inactive = no such curve, though single readings can be large or run the other way; also: nearly all actives have a fitted effect of over 50% in size
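Fission yeast strain RE007, carrying one chromosomally integrated HIV-1 vpr copy, was seeded at OD 0.01 in PMG+AL medium with 23 nL pinned compound. After 24 h at 30 °C and 99% humidity, viability was read by BacTiter-Glo luminescence.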
FMDV antiviral: foot and mouth disease virus antiviral activity; Potency, µM (highest dose often 57.9 µM), for inactives: top-dose activity change, negative = inhibition, usual class: inhibitors; FMDV antiviral cell-based qHTS; actives 1.2% (n = 410,000); calls by dose curve; tested in HEK293T cells; also: read-out not given here; nearly all actives have a fitted effect of over 45% in size
Sm TGR block: S. mansoni TGR enzyme inhibition; Q962Y6; purified TGR, DTNB reduction, TNB absorbance 405 nm; Potency, µM (titrated, usually from 114 µM), inactives show at the highest dose activity change, negative = inhibition, most hits filed as inhibitors; actives 3% (n = 360,000); AID 485364; also: nearly all actives have a fitted effect of over 60% in size
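First, TGR (20 nM dispensed) and NADPH were mixed with compound. Second, a 15 min room-temperature incubation followed. Third, further NADPH and then DTNB were added to start the reaction. Finally, TNB absorbance was monitored kinetically.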
TbPYK inhibitor: inhibitors of Trypanosoma brucei pyruvate kinase; Q57TT1; TbPYK enzyme, Kinase-Glo Plus ATP luminescence, 45 min; Potency, µM (top dose mostly 76.8 µM), inactives show at the top dose activity, negative = inhibition, actives largely listed as inhibitors; actives 0.12% (n = 410,000); AID 624173; also: nearly all actives have a fitted effect of over 50% in size
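TbPYK + substrate in 50 mM TEA pH 7.2, 100 mM KCl, 10 mM MgCl2, 0.05% BSA, 0.01% Tween-20; cpd pinned; ADP 130 uM final; 45 min RT; Kinase-Glo Plus 10 min; luminescence endpoint.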
Active calls of the source: *; ? = inconclusive; / = not tested or not shown. Compounds with a hit are over-represented: about 3.7% of the library has one in this group of screens. Unless noted, calls follow the shape of the dose curve; as a rule, active = well fitted curve in the direction sought with a large enough effect; inconclusive = small, poorly fitted or top-dose-only effect, or another doubt; inactive = no such curve, though single readings can be large; an effect the other way counts as inactive or inconclusive. % is scaled to controls: 0 for no effect and ±100 for the full control effect; potency is read from the fitted curve at half-maximal effect.

SMILES	RE007 growth inh	FMDV antiviral	Sm TGR block	TbPYK inhibitor
Cc1ccccc1C(=O)N1CCN(c2ccc(NC(=O)c3ccc4c(c3)OCCO4)cc2)CC1	0%	7.1µM*	12%	-3%
O=[N+]([O-])C1C(c2ccccc2)C12c1ccccc1-c1ccccc12 (centres undefined)	-22%	14µM*	/	-7%
COc1cccc(NC(=O)Nc2cccc(C(=O)O)c2)c1	5%	?	-1%	2%
O=C1c2cc(CO)cc(O)c2C(=O)c2c(O[C@@H]3OC(CO)[C@@H](O)[C@@H](O)[C@@H]3O)cccc21 (some centres undefined)	-2%	-17%	/	0%
COc1ccc2c(c1)CCc1cnc(-n3ncc(C(=O)N(C)CCc4ccccn4)c3C)nc1-2	/	-11%	/	/
Cn1c2ccccc2c(=O)c2c(=O)n(Cc3ccco3)c(-c3ccc(Cl)cc3Cl)nc21	/	/	14µM*	/
O=C(c1ccccc1)c1coc2c1C(=O)c1ccccc1C2=O	?	?	-28%	-7%
COc1ccccc1N1CCN(C(c2cc3ccc(C)cc3[nH]c2=O)c2nnnn2C2CCCC2)CC1 (centres undefined)	18%	3%	?	-3%
CCCCC(=O)NC(c1ccc([N+](=O)[O-])cc1)c1c(O)ccc2ccccc12 (centres undefined)	4%	20µM*	-13%	5%
COc1cc(N2C(=O)C=CC2=O)ccc1N1C(=O)C=CC1=O	-11%	32µM*	/	4.5µM*
CCS(=O)(=O)c1oc(-c2ccc(F)cc2)nc1S(=O)(=O)c1ccccc1	/	18µM*	0.71µM*	4%
CCN1C(=O)[C@H]2[C@@H](c3ccc(-c4ccc(OC)cc4)c(OC)c3)N[C@@](CC(C)C)(C(=O)OC)[C@H]2C1=O	-10%	-9%	/	0%
Cc1ccc(OCC(=O)Nc2nnc(SCc3cc(=O)c4ccccc4[nH]3)s2)cc1	/	-22%	0%	28µM*
CC(C)c1nnc(N2C(=O)c3oc4ccccc4c(=O)c3C2c2cccc(O)c2)s1 (centres undefined)	/	-28%	5%	-6%
COC(=O)/C=C1\SC(=NC(=O)c2cccc([N+](=O)[O-])c2)NC1=O	10%	14µM*	-13%	-8%
CC(=O)Oc1ccc(N2C(=O)C3C(C2=O)C2(C)C=CC3(C)O2)cc1 (centres undefined)	/	/	0.63µM*	/
O=c1ccc2[n+]([O-])c3ccc(O)cc3oc-2c1	0%	-21%	2.2µM*	-23%
Cc1ccccc1C(=O)N1CCN(c2ncnc3c2cnn3-c2ccccc2)CC1	-16%	20µM*	-1%	-8%
CCCCCCCCOC(=O)c1ccc(N)cc1	28µM*	1%	-2%	-2%
COc1cc(=O)n2c(c1C(=O)N(C)Cc1nonc1C)CCN(C(=O)c1cc(C)cc(C)c1)CC2	/	15%	/	/
CCCNC(=O)CS(=O)Cc1nc(-c2ccc(OC)cc2)oc1C (centres undefined)	1%	-6%	50µM*	6%
CCN1CCN(C(c2cccc(OC)c2)c2c(O)cc(C)n(Cc3ccco3)c2=O)CC1 (centres undefined)	/	0%	5.6µM*	42%
COc1cccc(-c2cncnc2NCc2cccc(C)c2)c1	/	-17%	/	/
CCSc1nc(O)c(C2OC(=O)c3c2ccc(OC)c3OC)c(=O)n1-c1ccccc1 (centres undefined)	-7%	-7%	7.1µM*	1%
CCc1ccc(NC(=O)C2CCN(S(=O)(=O)c3ccc4c(c3)CC(C)N4C(C)=O)CC2)cc1 (centres undefined)	3%	16µM*	6%	3%
SMILES	RE007 growth inh	FMDV antiviral	Sm TGR block	TbPYK inhibitor
O=C(C1=C[C@H](c2ccccc2)C[C@H](OCCCCO)O1)N1CCOCC1	5%	-8%	45µM*	1%
O=C(COc1ccc([N+](=O)[O-])cc1)Nc1ccc(N2CCN(C(=O)c3ccco3)CC2)cc1	-2%	?	35µM*	3%
O=C(Nc1ccc(OC(F)(F)F)cc1)C(NS(=O)(=O)c1cccc2nsnc12)c1ccccc1 (centres undefined)	/	-11%	10%	2%
Cc1ccc(C)c(OCCn2c(CCNC(=O)C3CCCCC3)nc3ccccc32)c1	/	/	0%	/
CCc1ccc(CNC(=O)C(CC)n2nc(C)c3c(C)n(-c4ccccc4)nc3c2=O)cc1 (centres undefined)	/	0%	26%	-4%
CCOC(=O)c1ccc(N2N=C(C)/C(=C/C=C/c3ccco3)C2=O)cc1	-9%	-1%	?	1%
COc1cccc(CN2CCN(Cc3cc4ccccc4o3)CC2CCO)c1 (centres undefined)	-7%	0%	2%	1%
CO[C@H]1C[C@@H]2CC[C@@H](C)[C@@](O)(O2)C(=O)C(=O)N2CCCC[C@@H]2C(=O)O[C@H]([C@H](C)C[C@@H]2CC[C@H](OCCO)[C@H](OC)C2)CC(=O)[C@H](C)C=C(C)[C@@H](O)[C@@H](OC)C(=O)[C@H](C)C[C@H](C)C=CC=CC=C1C	/	/	/	0%
O=C(c1ccco1)[C@@H]1[C@@H]2C(=O)N(c3ccc(F)cc3)C(=O)[C@@H]2[C@H]2C=Cc3ccccc3N21	-5%	8%	-33%	-10%
